The text below walks through data of PubChem BioAssay (NCI).

About 83,000 compounds went through this panel and 20% of them were active in at least one assay; those are over-represented in the sample as a whole.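 Results are percent growth after 48 hours of single-concentration exposure. 100 means growth as in untreated cells, lower positive values show inhibition; negative values down to -100 show cell death.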 Unmarked numbers belong to inactive results. The source made the active and inactive calls. Rule for the calls: active = growth percent below 10; inactive = the rest.

One assay concerns OVCAR-4 ovarian. In words: NCI-60 one-dose screen, 48 h (100 = growth as untreated, 0 = no growth, -100 = all killed). Particulars: 10 µM unless noted.
Take `CCN1C(=O)N(CC)C2C1NN=c1s/c(=C\c3cc4ccccc4[nH]3)c(=O)n12` (stereo not drawn): the growth is 32.9%.

Consider `CCN(CC)CCCNCc1cc(-c2ccccc2)nc2cc(Cl)ccc12`, for which the growth was 67.8%.

`CC[C@H](CC[C@@H](C)[C@H]1CC[C@H]2[C@@H]3CC[C@@H]4CC(=O)/C(=C\c5ccncc5)C[C@]4(C)[C@H]3CC[C@]12C)C(C)C`: the growth was 110%.

With `CCN(CC)c1ccc(/C=N\NC(=O)c2cccc(Nc3ccnc(C(F)(F)F)c3)c2)c(O)c1`, the growth is 18.8%.

For the molecule `Cc1cscc(C)c1=S`, the growth is 113%.

Consider `COC(=O)/C=C1/SC(=Nc2cccc(Cl)c2)N(CCc2c[nH]c3ccc(O)cc23)C1=O`, for which the growth was 24.9%.

With `O=C(CCCCCCCCC(=O)N/N=C\c1cc(Cl)ccc1O)N/N=C\c1cc(Cl)ccc1O`, the growth was 23%.

For `COc1ccc(/C=C/C(=O)c2cc3c(N)c(C(=O)Nc4ccc(OC)cc4)sc3nc2C)cc1`, the growth was 53.5%.

As for `CCCCCCOC(=O)CC1=C(C)/C(=C/c2[nH]c(-c3ccc[nH]3)cc2OC)N=C1C`, the growth is -29.2% (active).

Consider `Cc1ccc(O)c(NC(=O)c2ccc(CNc3ccnc(C(F)(F)F)c3)cc2)c1`, for which the growth was 53.1%.

Consider `O=C1/C(=C/c2ccc(Br)cc2)COc2ccc(O)c(O)c21`, for which the growth was 15.6%.

Regarding `O=C(/C=C/C12c3ccccc3C(c3ccccc31)C1C(=O)NC(=O)C12)c1ccc(F)cc1` (stereo not drawn), the growth was 30.3%.

In the case of `Cc1ccc(C)c2c1C(O)(C#Cc1ccccc1)c1ccccc1C2(O)C#Cc1ccccc1` (stereo not drawn), the growth was 47.7%.

`C(/C=C/c1ccccc1)=Nc1ccc(CCc2ccc(N=C/C=C/c3ccccc3)cc2)cc1`: the growth is 101%.

Take `O=C(Cn1nnc2ccccc21)Nc1ccc(-c2nc3ccccc3s2)cc1`: the growth is 72.2%.

In the case of `CCCCCCCC/C=C\CCCCCCCCOc1ccc(CC(=O)NCC[N+](C)(C)C)cc1`, the growth is 72.2%.

As to `COc1cc(/C=C2\CN(S(=O)(=O)c3ccc(C)cc3)C/C(=C\c3cc(CN4CCCCC4)c(O)c(OC)c3)C2=O)cc(CN2CCCCC2)c1O`, the growth is -72.7% (active).

Turning to `Cc1ncc(C(=O)Nc2ccc(CN3CCN(C)CC3)c(C(F)(F)F)c2)cc1C#Cc1cnc(N)c2ccncc12`, the growth was -16.9% (active).

`COc1cc(C2=NN(C(C)=O)C(c3ccc(N(C)C)cc3)C2)cc(OC)c1OC` (stereo not drawn): the growth is 96.7%.

`COC1=CC(c2ccc[nH]2)=N/C1=C\c1[nH]c(C)c(CC(=O)OCc2ccccc2)c1C`: the growth was 10.5%.

In the case of `CCOC(=O)CSc1nc2sc3c(c2c(=O)n1-c1ccc([N+](=O)[O-])cc1)CCCCC3`, the growth was 31%.

Turning to `CN(C)c1ccc(C(=NO)c2ccc(N(C)C)cc2)cc1`, the growth is 71.3%.

For the molecule `Cc1ccc(C(=O)c2ccc(CC(=O)N/N=C/c3ccc(O)cc3O)n2C)cc1`, the growth was 20.7%.

Turning to `N#C/C(=C\c1ccc(Br)cc1)c1cc2ccccc2[nH]1`, the growth is 112%.

Turning to `COc1ccc(-c2cn(-c3ccc(Cl)cc3)c(SCC(=O)c3ccc([N+](=O)[O-])cc3)n2)cc1`, the growth is 38.7%.

Turning to `COc1ccc(Cc2nnc(Nc3nc4ccccc4s3)s2)cc1`, the growth is 105%.

For the molecule `CCOC(=O)c1ccc2c(c1)c1c(C)c3ccncc3c(C)c1n2C`, the growth is -12.8% (active).

In the case of `Cc1nc2sc(C(=O)Nc3cccc(Cl)c3)c(N)c2cc1C(O)c1ccccc1` (stereo not drawn), the growth was 71.6%.

For the molecule `COc1ccc(C2CC(c3ccc(Nc4nc(Nc5ccc(F)cc5)nc(Nc5ccc(F)cc5)n4)cc3)=NN2C(C)=O)cc1` (stereo not drawn), the growth was 98.1%.

As to `N#Cc1c(NC(=O)c2cccs2)[n+]([O-])c2ccc(Cl)cc2[n+]1[O-]`, the growth was 94.8%.

Turning to `CC(C)(C)c1cc(C=Nc2cccc(C(F)(F)F)c2)c(O)c(C(C)(C)C)c1`, the growth was 97.3%.

On to `N=c1sc(Cc2cc(Cl)ccc2Cl)cn1CC(=O)c1ccccc1`, for which the growth is 56.5%.

Turning to `COc1ccc(Nc2ncc(C(N)=O)c(NCCCNC(=O)C3CCC3)n2)cc1`, the growth is 81%.

`Cc1nn(-c2ccccc2)c(/N=C/N(C)C)c1/C=C/C(=O)c1ccc(Cl)cc1`: the growth is 98.3%.

Turning to `COc1ccc2cc(-c3ccc(-c4ccc(C(=N)N)s4)s3)ccc2c1`, the growth is -45.6% (active).

In the case of `O=C1c2cccnc2C(=O)c2c1c(C(=O)OCCCN1CCCCC1)c1ccccn21`, the growth is -61.8% (active).

For `O[C@@H](c1cc(C(F)(F)F)nc2c(C(F)(F)F)cccc12)[C@H]1CCCCN1`, the growth was 62.6%.

With `Cc1[nH]c(/C=C/C(=O)c2ccc(C(F)(F)F)c(F)c2)c(C)c1C(=O)NCC(C)C`, the growth is 101%.

As to `CCCCCCCCn1ccc2cc(NC(=O)Cn3cc(CN4CCCCCC4)nn3)ccc21`, the growth was 51%.

The test system of the next assay is SK-OV-3 ovarian. The description is as above. Particulars: 10 µM unless noted.
Take `CCN1C(=O)N(CC)C2C1NN=c1s/c(=C\c3cc4ccccc4[nH]3)c(=O)n12` (stereo not drawn): the growth is 31.7%.

On to `CCN(CC)CCCNCc1cc(-c2ccccc2)nc2cc(Cl)ccc12`, for which the growth was 75.6%.

As to `CC[C@H](CC[C@@H](C)[C@H]1CC[C@H]2[C@@H]3CC[C@@H]4CC(=O)/C(=C\c5ccncc5)C[C@]4(C)[C@H]3CC[C@]12C)C(C)C`, the growth was 99.7%.

As for `CCN(CC)c1ccc(/C=N\NC(=O)c2cccc(Nc3ccnc(C(F)(F)F)c3)c2)c(O)c1`, the growth was 19.5%.

`Cc1cscc(C)c1=S`: the growth is 98.9%.

For the molecule `COC(=O)/C=C1/SC(=Nc2cccc(Cl)c2)N(CCc2c[nH]c3ccc(O)cc23)C1=O`, the growth is 86.6%.

On to `O=C(CCCCCCCCC(=O)N/N=C\c1cc(Cl)ccc1O)N/N=C\c1cc(Cl)ccc1O`, for which the growth is 41.1%.

As for `COc1ccc(/C=C/C(=O)c2cc3c(N)c(C(=O)Nc4ccc(OC)cc4)sc3nc2C)cc1`, the growth was 16.1%.

For `CCCCCCOC(=O)CC1=C(C)/C(=C/c2[nH]c(-c3ccc[nH]3)cc2OC)N=C1C`, the growth is -34.5% (active).

As to `Cc1ccc(O)c(NC(=O)c2ccc(CNc3ccnc(C(F)(F)F)c3)cc2)c1`, the growth is 82%.

For the molecule `O=C1/C(=C/c2ccc(Br)cc2)COc2ccc(O)c(O)c21`, the growth was 58.8%.

Turning to `O=C(/C=C/C12c3ccccc3C(c3ccccc31)C1C(=O)NC(=O)C12)c1ccc(F)cc1` (stereo not drawn), the growth was -1.75% (active).

Take `Cc1ccc(C)c2c1C(O)(C#Cc1ccccc1)c1ccccc1C2(O)C#Cc1ccccc1` (stereo not drawn): the growth is 75%.

Take `C(/C=C/c1ccccc1)=Nc1ccc(CCc2ccc(N=C/C=C/c3ccccc3)cc2)cc1`: the growth was 98.6%.

For `O=C(Cn1nnc2ccccc21)Nc1ccc(-c2nc3ccccc3s2)cc1`, the growth was 104%.

As to `CCCCCCCC/C=C\CCCCCCCCOc1ccc(CC(=O)NCC[N+](C)(C)C)cc1`, the growth is 93.6%.

For the molecule `COc1cc(/C=C2\CN(S(=O)(=O)c3ccc(C)cc3)C/C(=C\c3cc(CN4CCCCC4)c(O)c(OC)c3)C2=O)cc(CN2CCCCC2)c1O`, the growth is 115%.

On to `Cc1ncc(C(=O)Nc2ccc(CN3CCN(C)CC3)c(C(F)(F)F)c2)cc1C#Cc1cnc(N)c2ccncc12`, for which the growth is -34.7% (active).

On to `COc1cc(C2=NN(C(C)=O)C(c3ccc(N(C)C)cc3)C2)cc(OC)c1OC` (stereo not drawn), for which the growth was 110%.

For the molecule `COC1=CC(c2ccc[nH]2)=N/C1=C\c1[nH]c(C)c(CC(=O)OCc2ccccc2)c1C`, the growth is 11%.

For `CCOC(=O)CSc1nc2sc3c(c2c(=O)n1-c1ccc([N+](=O)[O-])cc1)CCCCC3`, the growth is 68.3%.

Take `CN(C)c1ccc(C(=NO)c2ccc(N(C)C)cc2)cc1`: the growth is 57.7%.

In the case of `Cc1ccc(C(=O)c2ccc(CC(=O)N/N=C/c3ccc(O)cc3O)n2C)cc1`, the growth is 45.1%.

Regarding `N#C/C(=C\c1ccc(Br)cc1)c1cc2ccccc2[nH]1`, the growth was 81%.

As to `COc1ccc(-c2cn(-c3ccc(Cl)cc3)c(SCC(=O)c3ccc([N+](=O)[O-])cc3)n2)cc1`, the growth was 85.2%.

With `COc1ccc(Cc2nnc(Nc3nc4ccccc4s3)s2)cc1`, the growth was 115%.

In the case of `CCOC(=O)c1ccc2c(c1)c1c(C)c3ccncc3c(C)c1n2C`, the growth is 0.282% (active).

As for `Cc1nc2sc(C(=O)Nc3cccc(Cl)c3)c(N)c2cc1C(O)c1ccccc1` (stereo not drawn), the growth is 40.6%.

For `COc1ccc(C2CC(c3ccc(Nc4nc(Nc5ccc(F)cc5)nc(Nc5ccc(F)cc5)n4)cc3)=NN2C(C)=O)cc1` (stereo not drawn), the growth is 131%.

Turning to `N#Cc1c(NC(=O)c2cccs2)[n+]([O-])c2ccc(Cl)cc2[n+]1[O-]`, the growth is 94%.

As to `CC(C)(C)c1cc(C=Nc2cccc(C(F)(F)F)c2)c(O)c(C(C)(C)C)c1`, the growth was 100%.

On to `N=c1sc(Cc2cc(Cl)ccc2Cl)cn1CC(=O)c1ccccc1`, for which the growth is 67.9%.

With `COc1ccc(Nc2ncc(C(N)=O)c(NCCCNC(=O)C3CCC3)n2)cc1`, the growth is 36.6%.

Consider `Cc1nn(-c2ccccc2)c(/N=C/N(C)C)c1/C=C/C(=O)c1ccc(Cl)cc1`, for which the growth was 111%.

As for `COc1ccc2cc(-c3ccc(-c4ccc(C(=N)N)s4)s3)ccc2c1`, the growth is 97.2%.

In the case of `O=C1c2cccnc2C(=O)c2c1c(C(=O)OCCCN1CCCCC1)c1ccccn21`, the growth was -40.6% (active).

For `O[C@@H](c1cc(C(F)(F)F)nc2c(C(F)(F)F)cccc12)[C@H]1CCCCN1`, the growth is 82.7%.

`Cc1[nH]c(/C=C/C(=O)c2ccc(C(F)(F)F)c(F)c2)c(C)c1C(=O)NCC(C)C`: the growth was 105%.

Regarding `CCCCCCCCn1ccc2cc(NC(=O)Cn3cc(CN4CCCCCC4)nn3)ccc21`, the growth is 97.6%.
